# Experimental data taken from ChEMBL document CHEMBL1201862, “PubChem BioAssay data set” (2004).
# In all, about 360,000 compounds went through this assay and about 25,000 (6.9%) were called active. Inconclusive results (about 9%) are left out. The calls are words filed in the database; no cut-off is given here. The sample as a whole holds a higher share of actives than the screen did.
# Biological target: Luciferin 4-monooxygenase (Photinus pyralis) (UniProt P08659)
# Test: qHTS profiling assay for firefly luciferase inhibitor/activator using purified enzyme and Km concentrations of substrates (counterscreen for miR-21 project). [Related pubchem assays (depositor defined):AID2288, AID2289, AID2598, AID411]
# Type: functional
# Sequence of Luciferin 4-monooxygenase (Photinus pyralis) (P08659 whole entry): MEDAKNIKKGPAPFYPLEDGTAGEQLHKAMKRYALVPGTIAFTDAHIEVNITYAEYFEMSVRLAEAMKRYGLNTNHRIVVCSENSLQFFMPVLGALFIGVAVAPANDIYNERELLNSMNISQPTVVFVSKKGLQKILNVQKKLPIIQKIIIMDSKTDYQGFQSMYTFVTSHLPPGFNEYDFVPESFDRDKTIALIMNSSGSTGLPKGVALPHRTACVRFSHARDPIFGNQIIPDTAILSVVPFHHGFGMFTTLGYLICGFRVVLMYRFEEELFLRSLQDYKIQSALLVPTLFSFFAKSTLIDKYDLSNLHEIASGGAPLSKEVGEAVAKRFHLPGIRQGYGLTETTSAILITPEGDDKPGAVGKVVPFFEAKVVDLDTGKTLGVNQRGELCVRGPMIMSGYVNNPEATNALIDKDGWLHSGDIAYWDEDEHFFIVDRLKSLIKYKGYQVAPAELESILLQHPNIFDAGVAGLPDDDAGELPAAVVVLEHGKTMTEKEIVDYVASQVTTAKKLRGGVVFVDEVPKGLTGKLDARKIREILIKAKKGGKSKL
row,SMILES,Potency
1,O=C(O)c1cc(-c2ccc(F)cc2F)ccc1O,15.1 µM (active)
2,Cc1ccccc1N=C(S)N(CCCN1CCOCC1)Cc1cccnc1,inactive
3,Cn1c(NCCN2CCOCC2)nc2c1c(=O)n(Cc1cccc(Cl)c1)c(=O)n2C,inactive
4,O=C(NC1CCCC1)c1cc(Cl)ccc1[N+](=O)[O-],inactive
